Screening data: PubChem, National Center for Advancing Translational Sciences (NCATS)
LMNA splice mod = qHTS Assay for Modulators of Lamin A Splicing; HeLa LMNA splicing GFP/RFP minigene ratio, 48 h; Potency, µM (top dose mostly 46.1 µM), for the others: top-dose ratio change, negative = inhibition, usual class: inhibitors; actives 0.01% (n = 200,000); AID 1487, 2009; active means well fitted inhibition curve with a large enough effect in the signal ratio, with a control signal flat, not every such curve was filed as active; inconclusive means small, poorly fitted or top-dose-only effect, or effect the other way, or a change in a side signal; the % refers to the signal ratio; further: on the % scale 0 is the no-effect control and ±100 the full control effect
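Read-out is the ratio of GFP to DsRed2 object intensity, acquired by 488 nm laser-scanning cytometry on HeLa lamin A-EGFP minigene reporter cells. Compound incubation 48 hrs at 37 °C in Opti-MEM with 2% FBS; DMSO 0.5% final.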
HPGD inh = qHTS Assay for Inhibitors of HPGD (15-Hydroxyprostaglandin Dehydrogenase); Potency, µM, for the others: at the top dose activity change, negative = inhibition, hits mostly inhibitors; purified HPGD, NADH fluorescence kinetic, PGE2 substrate; actives 4.3% (n = 150,000); further: on the % scale 0 is the no-effect control and ±100 the full control effect
Target sequence (P15428 whole entry, looked up): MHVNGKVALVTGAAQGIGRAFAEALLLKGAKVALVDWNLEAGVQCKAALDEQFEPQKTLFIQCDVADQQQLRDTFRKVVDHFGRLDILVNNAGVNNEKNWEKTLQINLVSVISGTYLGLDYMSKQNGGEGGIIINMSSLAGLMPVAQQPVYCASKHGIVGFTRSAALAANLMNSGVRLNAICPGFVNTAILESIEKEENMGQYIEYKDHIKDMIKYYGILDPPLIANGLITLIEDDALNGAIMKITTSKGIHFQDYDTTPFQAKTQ
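20 nM HPGD preincubated 15 min at room temperature with compound in 50 mM Tris-HCl pH 8, 0.01% Tween 20. Started with 1 mM NAD+ and 30 uM prostaglandin E2; NADH fluorescence (360/450 nm) read 5 times over 30-s intervals, last minus first.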
HTT aggregate = qHTS Multiplex Assay to Identify Dual Action Probes in a Cell Model of Huntington: Aggregate Formation (GFP). actives 1.1% (n = 220,000). PC12 HttQ103-GFP aggregates, Acumen cytometry, 40 h. Potency, µM (titrated, usually from 46.1 µM), for the others: at the top dose activity change, negative = inhibition, actives largely listed as inhibitors; active means well fitted curve in the direction sought with a large enough effect; inconclusive means small, poorly fitted or top-dose-only effect, or another doubt; inactive means no such curve, though single readings can be large; an effect the other way counts as inactive or inconclusive; further: on the % scale 0 is the no-effect control and ±100 the full control effect; nearly all actives have a fitted effect of over 60% in size
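Quantitative HTS on tebufenozide-induced (100 nM) PC12 cells stably expressing polyQ103 Huntingtin exon 1–GFP. Reduction of bright GFP aggregates, detected by laser scanning cytometry after lysis, identified actives across the titration.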
HTT ATP protect = qHTS Multiplex Assay to Identify Dual Action Probes in a Cell Model of Huntington: Cytoprotection (ATP); actives 0.14% (n = 230,000); AID 1471, 2008; PC12 HTT-Q103 induced, cytoprotection, ATP luminescence, 40 h; Potency, µM (series often up to 56.4 µM), for the others: cytoprotection (ATP increase), most hits filed as activators; active means well fitted curve in the direction sought with a large enough effect; inconclusive means small, poorly fitted or top-dose-only effect, or another doubt; inactive means no such curve, though single readings can be large; an effect the other way counts as inactive or inconclusive; further: % of control where 0% means no effect; nearly all actives have a fitted effect of over 45% in size
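Compounds were screened for protection of PC12 cells against cell death after tebufenozide induction (100 nM final) of mutant Huntingtin exon 1 (Q103) fused to GFP.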
ALDH1A1 block = qHTS Assay for Inhibitors of Aldehyde Dehydrogenase 1 (ALDH1A1); Purified ALDH1A1, NADH fluorescence, propionaldehyde substrate; Aldehyde dehydrogenase 1A1 (Homo sapiens), P00352; actives 7.3% (n = 220,000); Potency, µM (titrated, usually from 75.3 µM), inactives show at the top dose activity, negative = inhibition, hits mostly inhibitors; AID 1030, 2008;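 further: plate controls were no enzyme wells and a reference inhibitor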
Target sequence (P00352 whole entry, looked up): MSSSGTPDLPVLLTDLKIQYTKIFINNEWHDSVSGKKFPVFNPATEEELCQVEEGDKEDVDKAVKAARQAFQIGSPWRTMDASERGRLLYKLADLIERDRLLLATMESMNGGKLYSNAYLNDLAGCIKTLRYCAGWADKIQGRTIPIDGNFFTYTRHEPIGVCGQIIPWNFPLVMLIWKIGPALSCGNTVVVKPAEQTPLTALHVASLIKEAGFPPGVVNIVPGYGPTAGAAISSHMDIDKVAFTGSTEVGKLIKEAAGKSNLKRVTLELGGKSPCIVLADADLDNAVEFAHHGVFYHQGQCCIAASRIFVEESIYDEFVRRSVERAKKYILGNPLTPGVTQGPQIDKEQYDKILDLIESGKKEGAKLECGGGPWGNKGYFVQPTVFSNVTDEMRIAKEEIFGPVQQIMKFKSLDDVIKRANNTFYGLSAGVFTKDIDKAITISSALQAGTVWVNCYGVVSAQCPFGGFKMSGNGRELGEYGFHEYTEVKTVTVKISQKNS
An asterisk follows results filed as active; ? = inconclusive; / = no result shown; [ ] = remark or other dose. The list is not random: actives were taken first. Their share in the collection is about 8.8%. Unless noted, the call rests on the fitted dose curve; in most records, active means well fitted inhibition curve with a large enough effect (not every such curve was filed as active); inconclusive means small, poorly fitted or top-dose-only effect, or another doubt; inactive means no such curve, though single readings can be large or run the other way. Potency means the concentration at half of the fitted maximal effect.

SMILES | LMNA splice mod | HPGD inh | HTT aggregate | HTT ATP protect | ALDH1A1 block
O=C(c1cc(-c2ccccn2)nc2c(Cl)cccc12)N1CCN(S(=O)(=O)c2ccccc2)CC1 | -3% | -16% | -5% | -7%[10 µM] | 16µM*
N#C/C(=C\c1ccc(-c2cccc(C(F)(F)F)c2)o1)C(=O)Nn1cnnc1 | -10% | 1.4µM* | 32% | -2%[10 µM] | 3%
Cc1ccc(SCc2cc(=O)[nH]c(/N=C(\N)Nc3ccc(C)c(C)c3)n2)cc1 | 2% | -14% | -21% | -49% | 8.9µM*
COc1cc(C2NC(=O)NC(C)=C2C(=O)Nc2cccc(C)c2C)cc(OC)c1OC (configuration not stated) | -7% | -7% | -10% | -3%[10 µM] | 6%
CC(C)Cn1cnc2c(Sc3c([N+](=O)[O-])ncn3C)nc(N)nc21 | / | 0% | / | -18%[10 µM] | -1%[13.5 µM]
N#C/C(=C\c1cccc([N+](=O)[O-])c1)C(=O)Nc1cccnc1 | / | / | 10% | -16% | 11µM*
Cc1ccc(NC(=O)CC(C)S(=O)(=O)c2ccc3c(c2)NC(=O)CO3)c(C)c1 (configuration not stated) | 7%[46 µM] | / | / | / | /
COc1ccc(C(=O)N2c3nc(-c4ccco4)nn3C3(CCCCC3)[C@@H]3CCCC[C@@H]32)cc1OC | 18%[46 µM] | / | / | / | /
Cc1ccc(C(=O)NCC(=O)Nc2ccccc2C(F)(F)F)cc1 | -15% | -11% | -8% | -11%[10 µM] | 20%
COc1ccc(CNC(=O)CCS(=O)(=O)c2cccc3nonc23)cc1 | 0% | -6% | 6.3µM* | 3.5µM* | 18µM*
O=C(NC(=S)NCCc1ccccc1)c1ccccc1 | 4% | -22% | -9% | -50% | 16µM*
O=C(CSc1ccccc1Cl)N1CCC(c2nc3ccccc3s2)CC1 | ? | -4% | ? | -28% | 13µM*
CCOc1ccc(NCC(=O)c2ccc(C)cc2)cc1 | 2%[46 µM] | / | 11µM* | -221% | 3.2µM*
COc1cc(C2C(=O)N(C3CCCCCC3)CC(=O)N2CCc2ccccc2)ccc1OC(C)C (configuration not stated) | 0%[46 µM] | / | / | / | /
O=C(C1=C[C@@H](c2ccccc2)C[C@@H](OCc2ccc(CO)cc2)O1)N1CCN(Cc2ccc3c(c2)OCO3)CC1 | / | / | 16%[9.22 µM] | -2%[10 µM] | 6%
S=c1nc[nH]c2c1[nH]c1ccccc12 | -3% | 25µM* | 4% | 2%[10 µM] | 14µM*
S=c1[nH]nc(COc2ccccc2)n1C1CCCCC1 | 3% | 22µM* | 5% | -7% | ?
COc1cc2c(cc1OC)CN(C(=O)CCCOc1ccc(Cl)cc1Cl)CC2 | -4% | 35µM* | ? | -1% | 13%
Cc1ccccc1CSCC(=O)NC(=O)NCc1ccco1 | 5% | -29% | -8%[9.22 µM] | 4%[10 µM] | 25µM*
O=C(c1ccc2snnc2c1)N1CCOCC1 | 1% | -7% | 7% | -7% | 3%
CCCC[S@@](=N)(=O)CC[C@@H](N)C(=O)O | / | / | / | 4%[1.9 µM] | /
COc1ccccc1CC(=O)Nc1ccc2nc(Nc3cccc(Cl)c3)cc(C)c2c1 | -18%[46 µM] | / | / | / | /
COC(=O)C/C=C\[C@@H](C)[C@@H](/C=N\O[C@@H](C)CN1CCCc2nc(C)c(C)cc21)OC | / | / | / | -13%[10 µM] | ?
O=C(CSc1nnc(Cc2ccccc2)o1)N1CCCc2ccccc21 | 1% | ? | 0% | 1% | 18µM*
COc1ccc(NC(=O)C2CCC(N3C(=O)C4C5C=CC(C5)C4C3=O)CC2)cc1 (configuration not stated) | -11% | -2% | ? | 5% | 7.9µM*
SMILES | LMNA splice mod | HPGD inh | HTT aggregate | HTT ATP protect | ALDH1A1 block
CC1CC(C)CN(C(=O)c2ccc(C#N)cc2)C1 (configuration not stated) | -5%[46 µM] | / | 11% | -7%[10 µM] | ?
Cc1ccc2nc(-c3ccncc3)c(Nc3ccccc3)n2c1 | 0% | ? | 14% | 8%[10 µM] | ?
O=C(CCCCCn1c(=O)[nH]c2ccccc2c1=O)N1CCN(Cc2ccc3c(c2)OCO3)CC1 | -13% | -6% | 13µM* | 2%[10 µM] | ?
COC(=O)CCC/C=C1/SCC(NC(=O)c2ccccc2)C1O (configuration not stated) | ? | -12% | 11% | -11%[0.074 µM] | ?
CCC(=O)NC(NC(=S)Nc1ccc(S(N)(=O)=O)cc1)C(Cl)(Cl)Cl (configuration not stated) | -8% | -8% | 3% | 20%[10 µM] | ?
COc1ccc(N=C2C(=Nc3ccc(OC)cc3)N(c3ccc(OC)cc3)C(=S)N2c2ccccc2)cc1 | -5% | -14% | -6% | -43% | ?
CCN(CC(=O)NC1CCS(=O)(=O)C1)S(=O)(=O)c1ccc2ccccc2c1 (configuration not stated) | 9% | -1% | -11% | -17%[10 µM] | 6%
COc1ccccc1CNC(=O)c1ccc(-c2nc(CN3CCc4ccccc43)c(C)o2)cc1 | -19%[46 µM] | / | / | / | /
Cc1ccnc(NS(=O)(=O)c2cccc([N+](=O)[O-])c2)c1 | / | / | -6%[9.22 µM] | 13%[10 µM] | /
Cc1ccc(NC(=O)c2cc(NC(=O)C3CC=CCC3C(=O)O)ccc2N2CCOCC2)cc1Cl (configuration not stated) | 3% | -8% | 21% | -1% | 1.8µM*
CCNC(=O)C/C(C)=N/NC(=O)C12CC3CC(CC(C3)C1)C2 | 10% | -13% | -12% | -31% | 4µM*
COc1ccc(NC(=O)CCS(=O)(=O)c2cccc3nonc23)cc1 | / | / | -1% | -34% | ?
O=C(CSc1ccc(-c2ccc(F)cc2)nn1)N1CCCCC1 | 7% | 16µM* | 4% | -6% | -12%
O=C(COc1ccc(S(=O)(=O)NC2CCCCC2)cc1)NCCC1=CCCCC1 | 2% | -6% | -27% | 1%[10 µM] | 7.1µM*
O=C(Nc1nccs1)c1ccc(-c2ccccc2Cl)o1 | -21% | ? | -15% | -12%[10 µM] | 25µM*
CCOc1cc(N2CCOCC2)c(OCC)cc1NC(C)C(=O)N1CCN(CC)CC1 (configuration not stated) | ? | / | 23% | -13% | 22µM*
COc1ccc(S(=O)(=O)N2CCC(C(=O)NCc3cccc(OC)c3)CC2)cc1 | 9% | -11% | 7% | -30% | -15%
O=C(NCc1ccccc1)c1ccc2c(=O)n(CC3CCCO3)c(=S)[nH]c2c1 (configuration not stated) | 19% | -5% | -14% | -31% | 2.8µM*
COC(=O)C1=C(C)[C@@H](O)[C@@H](C)[C@](C)(c2cc(OC)c(C)c(OC)c2COc2ccccc2)O1 | / | -10% | / | -17% | 11%
COCCCNC(=O)NC(CCC(C)C)c1c(-n2cccc2)sc2c1CCN(C)C2 (configuration not stated) | 0%[46 µM] | / | / | / | /
CN(C)S(=O)(=O)c1cccc(NC(=O)COC(=O)c2ccc([N+](=O)[O-])o2)c1 | 6% | -12% | 14% | 5%[10 µM] | 20µM*
O=c1c2ccccc2c2ccccc2c(=O)n1-c1cc2c3ccccc3ccc2c2ccccc12 | / | -6% | / | -8%[10 µM] | 0%[13.5 µM]
Cc1cc(=O)n(Cc2c(F)cccc2Cl)c2c1c(C)nn2C | -11%[46 µM] | / | / | / | /
CC(=O)N1CCCc2cc(S(=O)(=O)N3CCCC(C(=O)Nc4ccc(F)cc4F)C3)ccc21 (configuration not stated) | 2%[46 µM] | / | / | / | /
C=CCNC(=O)c1ccc(-c2nc(-c3ccc(Cl)cc3Cl)cs2)cc1 | -2% | 4µM* | 1% | -28%[10 µM] | 1%
COc1cccc(NC(=O)CN(C)CC(=O)Nc2ccc(C)cc2Cl)c1 | -17%[46 µM] | / | 14% | 8%[10 µM] | 11µM*
COc1ccc(-n2c(SCC(=O)N3CCCC3)nc3ccccc3c2=O)cc1 | / | / | -15%[9.22 µM] | -21%[10 µM] | 28%
